Assay outcomes (PubChem BioAssay)
Compounds with a hit are over-represented: about 0.9% of the library has one in this group of screens.
TR-FRET SRC-2 ct: counter-screen for PPARgamma SRC-2 recruitment agonists: TR-FRET artefact. active compounds read high. TR-FRET ratio at 8 µM. hit rate 0.4% among 200,000
SRC1 TRFRET art: flags TR-FRET format artefacts in PPARgamma SRC-1 recruitment agonist screen | TR-FRET detection artefact counter-screen, emission ratio; active compounds read high | TR-FRET ratio at 8 µM | hit rate 0.34% among 99,000; in the data active = TR-FRET ratio above about 2300
SRC3 TRFRET art: flags TR-FRET format artefacts in PPARgamma SRC-3 recruitment agonist screen. TR-FRET artefact counter-screen, PPARgamma/SRC-3 format; active compounds read high. TR-FRET ratio at 8 µM. hit rate 0.39% among 99,000. AID 1048
PPARg SRC-3 ag: agonists of human PPARgamma SRC-3 coactivator recruitment; hit rate 0.26% among 200,000; activation, % at 8 µM; biochemical PPARgamma/SRC-3 coactivator recruitment assay; AID 731; in the data active = activation above about 23%
Target sequence (P37231 whole entry, looked up): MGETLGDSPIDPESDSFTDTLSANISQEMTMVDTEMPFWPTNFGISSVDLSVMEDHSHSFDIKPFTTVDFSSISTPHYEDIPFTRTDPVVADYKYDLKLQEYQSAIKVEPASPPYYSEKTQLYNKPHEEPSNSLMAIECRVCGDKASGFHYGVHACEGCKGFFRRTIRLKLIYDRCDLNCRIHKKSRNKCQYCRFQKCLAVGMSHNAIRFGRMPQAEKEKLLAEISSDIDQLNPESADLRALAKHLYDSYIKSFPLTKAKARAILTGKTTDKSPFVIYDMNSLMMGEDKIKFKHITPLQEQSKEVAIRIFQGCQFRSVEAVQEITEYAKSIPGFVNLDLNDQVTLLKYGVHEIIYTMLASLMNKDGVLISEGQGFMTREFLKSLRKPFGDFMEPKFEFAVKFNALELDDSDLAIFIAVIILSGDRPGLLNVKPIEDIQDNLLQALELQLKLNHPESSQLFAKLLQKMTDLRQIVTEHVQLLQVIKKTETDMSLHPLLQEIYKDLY
PPARg SRC1 recr: agonists of human PPARgamma SRC-1 coactivator recruitment. P37231. PPARgamma-SRC-1 coactivator recruitment biochemical assay. activation, % at 8 µM. hit rate 0.41% among 200,000; in the data active = activation above about 19%
PPARg SRC-2 ag: agonists of SRC-2 recruitment by human PPARgamma; hit rate 0.34% among 200,000; PPARgamma LBD-SRC-2 recruitment, biochemical; activation, % at 8 µM; in the data active = activation above about 22%
Each line names hits and unclear results; the compound was inactive in the other large screens. Cut-off read from the data, not from the text of the source, unless noted: active = TR-FRET ratio above about 2000; inactive = the rest.

Cc1occc1C(=O)N/N=C/C=C\c1ccccc1[N+](=O)[O-]	none
CC1Cc2ccccc2N1C(=O)CSc1nnnn1-c1ccc2c(c1)OCCO2 (stereo not drawn)	TR-FRET SRC-2 ct 2058 (no result: SRC1 TRFRET art, SRC3 TRFRET art)
COc1ccc(C2CC(c3ccccc3)=NN2C(=S)Nc2ccccc2)cc1 (stereo not drawn)	TR-FRET SRC-2 ct 2014, SRC3 TRFRET art 2233
NC(=O)c1cccc2c(=O)oc3ccccc3c12	none (no result: SRC1 TRFRET art, SRC3 TRFRET art)
Cc1ccc(C2C(C#N)=C(N)SC(N)=C2C#N)cc1	none (no result: SRC1 TRFRET art, SRC3 TRFRET art)
COc1ccc(C)cc1S(=O)(=O)N(CC(=O)Nc1cccc([N+](=O)[O-])c1)c1cc(C)cc(C)c1	none (no result: SRC1 TRFRET art, SRC3 TRFRET art)
Cc1nn(-c2ccccn2)c2c1-c1nc(N3CCOCC3)ncc1CC2	PPARg SRC1 recr 22 (no result: SRC1 TRFRET art, SRC3 TRFRET art)
O=C(O)CSC1CC(=O)N(c2ccc(Cl)cc2)C1=O (stereo not drawn)	none
COc1ccc(/C=C2\N=C(SC)NC2=O)cc1	PPARg SRC-2 ag 22 (no result: SRC1 TRFRET art, SRC3 TRFRET art)
CN1CCc2c(OCC(=O)N3CCC(Cc4ccccc4)CC3)cccc2C1=O	none
Clc1ccc(COc2ccccc2-c2ccnc3ncnn23)cc1	none
O=S(=O)(c1ccccc1)c1cnn2c(C(F)(F)F)cc(-c3ccc(F)cc3)nc12	PPARg SRC1 recr 21 (no result: SRC1 TRFRET art, SRC3 TRFRET art)
Cc1cc(C)n(-c2cc(N3CCN(C(=O)c4ccc(C(C)(C)C)cc4)CC3)ccc2[N+](=O)[O-])n1	none (no result: SRC1 TRFRET art, SRC3 TRFRET art)
O=C1CCCN1CCC1CCN(C(=S)Nc2ccc(F)cc2)CC1	PPARg SRC-2 ag 22 (no result: SRC1 TRFRET art, SRC3 TRFRET art)
CNC(=S)N1N=C(c2ccccc2)CC1c1ccc(OC)c(OC)c1 (stereo not drawn)	SRC1 TRFRET art 2320
CCOc1cc(CNc2ccc(N3CCN(C(C)=O)CC3)cc2)cc(Br)c1OC	PPARg SRC-2 ag 22
CCOC(=O)CNC(=O)C1(c2ccccc2)CCCC1	none (no result: SRC1 TRFRET art, SRC3 TRFRET art)
N#Cc1c(-c2ccc(Br)cc2)cc(-c2cccnc2)nc1N	SRC3 TRFRET art 2107
CN(C)CC(O)CN1C(=O)NC(C)(C)C1=O (stereo not drawn)	none
Cc1ccccc1C(=O)c1cccn1CC(=O)NCCC1=CCCCC1	SRC1 TRFRET art 2753
Cc1cccc(N2CCN(C(=O)c3cc(C)oc3C)CC2C)c1 (stereo not drawn)	SRC1 TRFRET art 2332
Cc1ccc(CNC(=O)Cn2cccc2C(=O)c2ccccc2C)cc1	none
COc1cccc(-c2nc(-c3ccc(NC(=O)Cc4ccccc4OC)cc3)no2)c1	TR-FRET SRC-2 ct 1985 (no result: SRC1 TRFRET art, SRC3 TRFRET art)
O=C(COC(=O)c1sc2ccccc2c1Cl)Nc1ncc(Cl)cc1Cl	TR-FRET SRC-2 ct 2187, PPARg SRC-2 ag 34
COc1ccccc1C(=O)C1CCCN(C(=O)CSc2ccccn2)C1 (stereo not drawn)	PPARg SRC-2 ag 24
COc1ccc(/C=N/NC(=O)c2ccc(Br)cc2)c(OC)c1	none
Cc1ccc(S(=O)(=O)N2CCOCC2)cc1NC(=O)CSc1nnc2cc(C)c3ccccc3n12	none
O=C(c1cnn2c(C(F)F)cc(-c3ccccc3)nc12)N1CCCc2ccccc21	none (no result: SRC1 TRFRET art, SRC3 TRFRET art)
COc1ccc2sc3c(=O)[nH]c4ccccc4c3c2c1	PPARg SRC1 recr 145 (no result: SRC1 TRFRET art, SRC3 TRFRET art)
CC1(CC(=O)N/N=C/c2ccc(-c3ccc(C(=O)O)cc3)o2)OCCO1	none (no result: SRC1 TRFRET art, SRC3 TRFRET art)
CC(C(=O)Nc1ccc2c(c1)OCCO2)c1ccc([N+](=O)[O-])cc1 (stereo not drawn)	SRC3 TRFRET art 2361
C(/CCc1ccccc1)=N\Nc1nc2ccccc2[nH]1	none
CC(C)(C)NC(=O)CSc1nnc(-c2ccco2)n1Cc1ccco1	TR-FRET SRC-2 ct 2029
CSc1nsc(/C=C/Nc2ccc(C(=O)O)cc2)c1C#N	TR-FRET SRC-2 ct 2141, SRC1 TRFRET art 2461, SRC3 TRFRET art 2133
COc1cc(OC)c(OC)cc1CNc1cc(C)ccc1OC	none (no result: SRC1 TRFRET art, SRC3 TRFRET art)
Cc1cccc2nc(-c3ccccc3)nc(N3CCC(O)(c4ccc(Cl)cc4)CC3)c12	TR-FRET SRC-2 ct 2045
COc1ccc(-c2nc(-c3ccc(NC(=O)c4ccc(Br)o4)cc3)no2)cc1OC	PPARg SRC-3 ag 30 (no result: SRC1 TRFRET art, SRC3 TRFRET art)
CCN1/C(=C/c2ccc3cc(C)ccc3[n+]2C)Sc2ccc3sccc3c21	TR-FRET SRC-2 ct 2435, SRC1 TRFRET art 3458, SRC3 TRFRET art 2512, PPARg SRC-3 ag 46, PPARg SRC1 recr 96, PPARg SRC-2 ag 53
CCCCSc1nc(C)nc2c1c(=O)n(C)c(=O)n2C	none (no result: SRC1 TRFRET art, SRC3 TRFRET art)
CCCCOC(=O)C(C)Nc1n[nH]c(=O)[nH]c1=O (stereo not drawn)	none (no result: SRC1 TRFRET art, SRC3 TRFRET art)
COc1cccc(NC(=O)Cc2nc(-c3ccccc3)sc2-c2ccc(C)cc2)c1	TR-FRET SRC-2 ct 2590, SRC1 TRFRET art 3241, SRC3 TRFRET art 3358
CS(=O)(=O)Nc1ccc(S(=O)(=O)N2CCOCC2)cc1	none (no result: SRC1 TRFRET art, SRC3 TRFRET art)
Cc1ccc(-n2c(SCC(=O)Nc3cccc(S(=O)(=O)NC4=NCCCCC4)c3)nc3ccccc3c2=O)cc1	TR-FRET SRC-2 ct 2048, SRC3 TRFRET art 2355
CCOC(=O)Nc1c(C(=O)OC)[nH]c2cc(OC)ccc12	none (no result: SRC1 TRFRET art, SRC3 TRFRET art)
O=C(CSc1ncnc2c1nnn2Cc1ccccc1F)N1CCN(c2ccccc2)CC1	TR-FRET SRC-2 ct 2938, PPARg SRC-2 ag 67 (no result: SRC1 TRFRET art, SRC3 TRFRET art)
Cn1c(SCC(=O)Nc2cccc(Br)c2)nnc1-c1cc2ccccc2o1	PPARg SRC1 recr 31 (no result: SRC1 TRFRET art, SRC3 TRFRET art)
S=C(NCc1ccc(Cl)cc1Cl)Nc1ccccc1	PPARg SRC-3 ag 23
Cc1cc(=S)cc(C)n1CCCn1ccnc1	none
c1ccc(-n2nnnc2Sc2ncnc3sc4c(c23)CCCC4)cc1	none
O=C(CSc1nnc2c(n1)[nH]c1ccc(S(=O)(=O)N3CCOCC3)cc12)Nc1ccccc1Cl	SRC3 TRFRET art 2209
CCc1c(C)nc2c(Br)cccc2c1SCCC#N	SRC1 TRFRET art 2367
C#CCn1c(=NC(=O)c2ccc(Cl)s2)sc2cccc(OC)c21	PPARg SRC-3 ag 30 (no result: SRC1 TRFRET art, SRC3 TRFRET art)
CCOc1ccc(-n2nc3c(=O)[nH]nc(C)c3c2C)cc1	none
N#Cc1ccccc1NC(=O)c1ccccc1OCC(=O)Nc1ccc2c(c1)oc1ccccc12	TR-FRET SRC-2 ct 2662 (no result: SRC1 TRFRET art, SRC3 TRFRET art)
COc1ccc(OC)c(Cc2nnc(CCC(=O)NCc3nc4ccccc4s3)o2)c1	none
N#CC1=C(N)SC(N)=C(C#N)C1c1ccoc1	TR-FRET SRC-2 ct 2095, PPARg SRC-3 ag 28, PPARg SRC1 recr 21, PPARg SRC-2 ag 31 (no result: SRC1 TRFRET art, SRC3 TRFRET art)
COc1ccc(-c2ccc(C#N)c(SCC(=O)OCc3ccccc3)n2)cc1OC	TR-FRET SRC-2 ct 2143 (no result: SRC1 TRFRET art, SRC3 TRFRET art)
CC(=O)c1ccc(-n2c(SCC(=O)c3c[nH]c4ccccc34)nc3ccccc3c2=O)cc1	SRC3 TRFRET art 2096
